Reference: PubChem BioAssay (EPA / NIEHS)
Results filed as inconclusive are left out. Activity calls are given as the source filed them. How the source made its calls: active means hit-call score of the fitted dose curve at least 0.9, where 1 is the maximum; inconclusive means response in the unintended direction; inactive means score below 0.9.

What follows are molecules tested against human Retinoic Acid Receptor gamma (RARg), RARG (gene 5916) (UniProt P13631) (assay: ATG_RARg_TRANS: Attagene TRANS-FACTORIAL HepG2 Assay for human Retinoic Acid Receptor gamma (RARg) (AID 2283009)).
Method: ATG_TRANS is a cell-based, multiplexed-readout assay that uses HepG2, a human liver cell line, with measurements taken at 24 hours after chemical dosing in a 24-well plate.ATG_RARg_TRANS is one of 30 assay component(s) measured or calculated from the ATG_TRANS assay. It is designed to make measurements of mRNA induction, a form of inducible reporter, as detected with fluorescence intensity signals by Reverse transcription polymerase chain reaction (RT-PCR) and Capillary electrophoresis technology.Data from the assay component ATG_RARg_TRANS was analyzed into 1 assay endpoint. This assay endpoint, ATG_RARg_TRANS, was analyzed in the positive analysis fitting direction relative to DMSO as the negative control and baseline of activity. Using a type of inducible reporter, measures of mRNA for gain-of-signal activity can be used to understand the reporter gene at the transcription factor-level as they relate to the gene RARG. Furthermore, this assay endpoint can be referred to as a primary readout, because this assay has produced multiple assay endpoints where this one serves a reporter gene function. To generalize the intended target to other relatable targets, this assay endpoint is annotated to the nuclear receptor intended target family, where the subfamily is non-steroidal.
Human liver HepG2 cells are transiently transfected with multiple reporter transcription units (MRTUs) in 6-well plates using FuGene 6 reagent (Roche; 3 ml FuGene/1 mg DNA). The MRTU constructs are regulated by a cis-regulating element (promoter). […] A major difference between the CIS and TRANS system is that in CIS activities of endogenous TFs are measured, whereas the TRANS assay evaluates changes in activities of exogenous, chimeric NR-Gal4 proteins. […] At the end of 24 hour incubation, total RNA was isolated using TriZol reagent (Invitrogen). The isolated RNA is then reverse-transcribed using oligo(dT) primer and Mo-MLV reverse transcriptase (Invitrogen) with DNAse I (Ambion) treatment for 30 min. The one-tenth of the produced cDNA was amplified by PCR using Taq DNA polymerase (Invitrogen) and two reporter sequence-specific primers. The PCR products were fluorescently labeled by primer extension with 6-arboxyfluorescein (6-FAM) 5'-labeled reporter sequence-specific primer (2 min at 95 C, 20 s at 68 C and 10 min at 72 C) and these products were digested with 5U of HpaI (New England Biolabs) for 2h at 37 C. […] The raw capillary electrophoresis data was processed using Attagraph software (Attagene).

Sequence of human Retinoic Acid Receptor gamma (RARg), RARG (gene 5916) (P13631 whole entry, looked up): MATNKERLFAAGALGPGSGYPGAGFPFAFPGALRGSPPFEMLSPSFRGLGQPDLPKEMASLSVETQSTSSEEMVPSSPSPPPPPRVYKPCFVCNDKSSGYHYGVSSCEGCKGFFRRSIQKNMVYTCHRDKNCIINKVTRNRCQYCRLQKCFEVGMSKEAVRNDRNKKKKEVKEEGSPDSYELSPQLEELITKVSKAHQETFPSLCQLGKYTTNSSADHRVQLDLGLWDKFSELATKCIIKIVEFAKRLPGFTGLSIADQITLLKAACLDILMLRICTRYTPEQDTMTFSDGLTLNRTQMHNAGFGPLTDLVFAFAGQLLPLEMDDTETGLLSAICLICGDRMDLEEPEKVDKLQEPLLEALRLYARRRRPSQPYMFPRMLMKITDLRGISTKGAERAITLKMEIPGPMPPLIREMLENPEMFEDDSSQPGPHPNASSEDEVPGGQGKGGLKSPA

| SMILES | outcome |
| --- | --- |
| C=CC(F)(F)C(F)(F)C(F)(F)C(F)(F)C(F)(F)C(F)(F)C(F)(F)C(F)(F)F | inactive |
| [Co] | inactive |
| C=CC(F)(F)C(F)(F)C(F)(F)C(F)(F)C(F)(F)C(F)(F)C(F)(F)C(F)(F)C=C | inactive |
| CCCCCCCOC(=O)c1ccccc1C(=O)OCCCCCCC | inactive |
| O=C(CC(=O)C(F)(F)C(F)(F)F)C(F)(F)F | inactive |
| OCC(F)(F)C(F)(F)C(F)(F)C(F)F | inactive |
| Cc1cc(C)cc(O)c1 | inactive |
| O=C(O)C(F)(F)C(F)(F)C(F)(F)C(F)(F)C(F)(F)C(F)(F)C(F)(F)C(F)(F)Cl | inactive |
| O=C(O)C(F)(OC(F)(F)C(F)(OC(F)(F)C(F)(F)C(F)(F)F)C(F)(F)F)C(F)(F)F (stereo not given) | inactive |
| FC(F)(F)C(F)(F)C(F)(F)N(C(F)(F)C(F)(F)C(F)(F)F)C(F)(F)C(F)(F)C(F)(F)F | inactive |
| FC(F)(F)C(F)(F)C(F)(F)C(F)(F)CCI | inactive |
| Cc1ccc(S(=O)(=O)OCC(F)(F)C(F)(F)C(F)(F)C(F)(F)C(F)(F)C(F)F)cc1 | inactive |
| O=C(O)C(F)(F)C(F)(F)OC(F)(F)F | inactive |
| OC[C@@H](O)[C@@H](O)[C@H](O)[C@@H](O)CO | inactive |
| O=C(O)C=C(C(F)(F)F)C(F)(F)F | inactive |
| Cc1cccc(N(C)C)c1 | inactive |
| C=CC/C=C/C/C=C/C/C=C/C | inactive |
| O=C(O)C(F)(F)C(F)(F)C(F)(F)C(F)(F)C(F)(F)C(F)(F)C(F)(F)C(F)(F)C(F)(F)C(F)(F)C(F)(F)C(F)(F)C(F)(F)F | inactive |
| CC(C)OC(=O)c1ccccc1C(=O)OC(C)C | inactive |
| FC(F)(F)C(F)(F)C(F)(F)C(F)(F)C(F)(F)CCI | inactive |

| SMILES | outcome |
| --- | --- |
| FC(F)(F)C(F)(F)CNCC(F)(F)C(F)(F)F | inactive |
| OCC(F)(F)C(F)(F)C(F)(F)F | inactive |
| CCCCCCCCC(F)(F)C(F)(F)C(F)(F)C(F)(F)C(F)(F)C(F)(F)F | inactive |
| FC(F)(F)C(F)(F)C(F)(F)C(F)(F)C(F)(F)C(F)(F)CC1CO1 (stereo not given) | inactive |
| CCCCCCS | inactive |
| Nc1ccc(S(=O)(=O)Nc2nccs2)cc1 | inactive |
| C(=C(c1ccccc1)c1ccccc1)c1ccccc1 | inactive |
| O=S(=O)(OCCOC(F)(F)F)C(F)(F)F | inactive |
| CC/C=C\CCOC(=O)c1ccccc1 | inactive |
| C=C(C)C(=O)OCC(F)(F)C(F)(F)C(F)(F)C(F)(F)C(F)(F)C(F)(F)C(F)(F)F | inactive |
| CCO[Si](CCC(F)(F)C(F)(F)C(F)(F)C(F)(F)C(F)(F)C(F)(F)F)(OCC)OCC | inactive |
| O=C(O)C(F)(F)C(F)(F)C(F)(F)C(F)(F)F | inactive |
| FC(F)(F)C(F)(F)C(F)(F)C(F)(F)C(F)(F)C(F)(F)C(F)(F)Br | inactive |
| CCCCOCCOCCOC(=O)CCCCC(=O)OCCOCCOCCCC | inactive |
| O=C(O)C(F)(OC(F)(F)C(F)(OC(F)(F)C(F)(OC(F)(F)C(F)(F)C(F)(F)F)C(F)(F)F)C(F)(F)F)C(F)(F)F (stereo not given) | inactive |
| O=C(O)C(F)(F)C(F)(F)C(F)(F)C(F)(F)C(F)(F)C(F)(F)C(F)(F)C(F)(F)C(F)(F)C(F)F | inactive |
| O=S(=O)(O)C(F)(F)C(F)(F)C(F)(F)C(F)(F)C(F)(F)C(F)(F)C(F)(F)F | inactive |
| C#C[C@]1(O)CC[C@H]2[C@@H]3CCc4cc(OC)ccc4[C@H]3CC[C@@]21C | inactive |
| CCCCCCOC(=O)c1ccccc1 | inactive |
| CCc1c(Br)c(Br)c(Br)c(Br)c1Br | inactive |
